Screens (PubChem)
ADAM10 inh = human ADAM10 inhibitors, primary screen, biochemical, QFRET, HTS; Disintegrin and metalloproteinase domain-containing protein 10 (Homo sapiens), O14672; recombinant ADAM10, EDANS/DABCYL FRET peptide cleavage, 3 h; inhibition, % at 7 µM; hit rate 0.62% among 370,000; AID 720582, 2013;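 active = inhibition above a per-campaign cutoff equal to the mean of compounds falling between control-based bounds plus 3 SD, cut at about 20% in these data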
ADAM17 inh = ADAM17 inhibitors, primary screen, biochemical, QFRET; inhibition, % at 6.95 µM; AID 720648, 2013; hit rate 0.83% among 370,000; Disintegrin and metalloproteinase domain-containing protein 17 (Homo sapiens), P78536; recombinant ADAM17, EDANS/DABCYL FRET peptide cleavage;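 active = inhibition above the mean of compounds lying between control limits plus 3 SD, set per campaign, cut at about 8.5% in these data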
HGIII-sPLA2 inh = human group III sPLA2 inhibitors, primary screen, biochemical, QFRET, BODIPY PC-A2 liposome substrate | Group 3 secretory phospholipase A2 (Homo sapiens), Q9NZ20 | inhibition, % at 12.2 µM | hit rate 0.56% among 370,000 | QFRET BODIPY PC-A2 liposome hydrolysis, fluorescence;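 active = inhibition above mean plus 3 SD of compounds lying within the high and low control bounds, cut at about 19% in these data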
Target sequence (Q9NZ20 whole entry, looked up): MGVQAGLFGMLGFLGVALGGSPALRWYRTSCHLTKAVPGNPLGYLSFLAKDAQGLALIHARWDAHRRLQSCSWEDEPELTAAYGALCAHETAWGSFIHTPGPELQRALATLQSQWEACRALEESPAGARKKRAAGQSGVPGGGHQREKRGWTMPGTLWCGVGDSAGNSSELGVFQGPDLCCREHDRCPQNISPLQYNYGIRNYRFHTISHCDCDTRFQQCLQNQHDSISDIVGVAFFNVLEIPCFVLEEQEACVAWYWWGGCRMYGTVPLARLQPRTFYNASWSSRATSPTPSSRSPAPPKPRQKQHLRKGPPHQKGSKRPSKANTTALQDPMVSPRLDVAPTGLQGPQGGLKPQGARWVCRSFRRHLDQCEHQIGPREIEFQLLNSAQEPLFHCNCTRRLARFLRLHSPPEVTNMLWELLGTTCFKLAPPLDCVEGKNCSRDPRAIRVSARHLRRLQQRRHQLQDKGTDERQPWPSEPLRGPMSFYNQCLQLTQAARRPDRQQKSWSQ
GRIN3A LBD mod = binders of NR3A ligand-binding domain, primary screen, biophysical, differential scanning fluorimetry, uHTS; Tm shift relative to glycine control, % at 25 µM; Glutamate receptor ionotropic, NMDA 3A (GRIN3A) ligand-binding domain; AID 1259313, 2017; hit rate 2.5% among 340,000; NR3A LBD differential scanning fluorimetry, Tm shift; 0% = protein alone, 100% = glycine-bound protein;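 active = melting temperature shift of at least 10% of the positive control shift, at one fixed dose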
FAS TE block = FAS thioesterase domain inhibitors, primary screen, biochemical, fluorescence intensity, uHTS. hit rate 0.67% among 360,000. inhibition, % at 15 µM. Fatty acid synthase (Homo sapiens), P49327. recombinant FAS-TE, OMFH fluorogenic substrate, fluorescence endpoint. AID 602261, 2012;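 active = compounds whose normalised, plate-corrected inhibition of enzyme fluorescence in the single-dose primary screen is 50% or more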
ADAM10 confirm = human ADAM10 inhibitors, confirmation, biochemical, QFRET, triplicate. hit rate 1% among 2,100. shares compounds with ADAM10 inh. ADAM10 QFRET peptide cleavage, EDANS fluorescence. inhibition, % at 6.95 µM;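 active = inhibition above about 20% chosen separately for each screening run, limit read from the data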
ADAM17 ctr = ADAM17 inhibitors, counter-screen for ADAM10 exosite inhibitor project, biochemical, QFRET, high throughput; shares compounds with ADAM10 inh; hit rate 0.5% among 2,100; AID 743214, 2013; ADAM17 QFRET peptide cleavage, EDANS fluorescence; inhibition, % at 6.95 µM;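 active = mean triplicate inhibition above the solvent-only control wells' mean plus 3 SD, cut at about 12% in these data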
ADAM10 counter = ADAM10 inhibitors, counter-screen for ADAM17 exosite inhibitor project, biochemical, FRET, human ADAM10; AID 743256, 2014; inhibition, % at 6.95 µM; recombinant ADAM10, EDANS/DABCYL FRET peptide cleavage, 3 h; shares compounds with ADAM17 inh; hit rate 47% among 2,900;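 active = mean inhibition over the triplicate runs exceeds the activity threshold set in the earlier primary screen, cut at about 20% in these data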
ADAM17 confirm = ADAM17 inhibitors, hit retest, confirmation, biochemical, QFRET peptide cleavage | inhibition, % at 6.95 µM | recombinant ADAM17, EDANS/DABCYL QFRET peptide cleavage | hit rate 65% among 2,900 | shares compounds with ADAM17 inh | AID 743257, 2014;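 active = mean inhibition across replicates above the hit cutoff set in the primary screen, cut at about 8.5% in these data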
Of the large screens only hits and unclear results are named; the others gave an inactive call (follow-up assays come after a bar, where shown). An excerpt weighted towards active compounds, which were near 4.3% of everything screened.

Cc1ccc(Sc2ccc(/C=N/O)cc2[N+](=O)[O-])cc1	ADAM10 inh 26.7, ADAM17 inh 9.7 | ADAM10 confirm inactive | ADAM17 ctr inactive | ADAM10 counter 27.2 | ADAM17 confirm 14.8
CCC1=NN(C(=O)Cc2ccc([N+](=O)[O-])cc2)C(O)(C(C)(C)C)C1 (configuration not stated)	none
CCCCC[C@@H](C)N1C[C@H](COCc2ccccc2)Oc2cc(N3CC[C@@H](O)C3)ccc2S1(=O)=O	ADAM10 inh 22, ADAM17 inh 9.9 (no result: GRIN3A LBD mod) | ADAM10 confirm inactive | ADAM17 ctr inactive | ADAM10 counter 40 | ADAM17 confirm 24
COC(=O)[C@]12C[C@H](CC(=O)N3CCCC3)C(=O)N(Cc3cccc4ccccc34)C1=C[C@H](COCc1ccccc1)O[C@@H]2C	none (no result: GRIN3A LBD mod, FAS TE block)
O=C(NCc1cccc(Cl)c1)c1ccc(S(=O)(=O)Nc2cccc(C(F)(F)F)c2)cc1	ADAM10 inh 38.9, ADAM17 inh 15.3, GRIN3A LBD mod 28.0 | ADAM10 confirm inactive | ADAM17 ctr inactive | ADAM10 counter 34.4 | ADAM17 confirm 17.9
O=C(Nc1ccc(C(F)(F)F)cc1)C1CCCCN1S(=O)(=O)c1ccccc1 (configuration not stated)	ADAM10 inh 28, ADAM17 inh 10 | ADAM10 confirm inactive | ADAM17 ctr inactive | ADAM10 counter inactive | ADAM17 confirm inactive
O=C(Cc1ccc(Br)cc1)Nc1cccc(S(=O)(=O)N2CCCCC2)c1	ADAM10 inh 23, ADAM17 inh 12 (no result: GRIN3A LBD mod) | ADAM10 confirm inactive | ADAM17 ctr inactive | ADAM10 counter inactive | ADAM17 confirm inactive
Cc1ccc(C(=O)NCCSc2ccc(Cl)cc2)cc1S(=O)(=O)Nc1ccccc1	ADAM10 inh 25.2, ADAM17 inh 11.0, GRIN3A LBD mod 21.6 | ADAM10 confirm inactive | ADAM17 ctr inactive | ADAM10 counter 27.0 | ADAM17 confirm 15.7
O=C(NC(NC(=S)Nc1cccc(C(=O)O)c1)C(Cl)(Cl)Cl)OCc1ccccc1 (configuration not stated)	none
CCOC(=O)C1CCN(S(=O)(=O)c2ccccc2)CC1	none
COc1ccc(-c2n[nH]c(C)c2-c2cnn(-c3ccccc3)c2)c(O)c1C	ADAM10 inh 32, ADAM17 inh 15, GRIN3A LBD mod 24 | ADAM10 confirm inactive | ADAM17 ctr inactive | ADAM10 counter 27 | ADAM17 confirm 16
CCCCC[C@@H](C)N1C[C@@H](COCc2ccccc2)Oc2cc(N3CCC[C@H]3C(N)=O)ccc2S1(=O)=O	ADAM10 inh 28, ADAM17 inh 16 (no result: GRIN3A LBD mod) | ADAM10 confirm inactive | ADAM17 ctr inactive | ADAM10 counter 22 | ADAM17 confirm 14
CCCCCN1CCCCC(NC(=O)c2ccc(C)cc2)C1=O (configuration not stated)	none (no result: GRIN3A LBD mod, FAS TE block)
COC(=O)c1cc(NC(=O)NC2CCCCN(Cc3cccc(Cl)c3)C2=O)cc(C(=O)OC)c1 (configuration not stated)	none (no result: GRIN3A LBD mod, FAS TE block)
O=C(Nc1cccnc1Cl)c1cc2c(s1)-c1ccccc1OC2	none
Cc1cc(N/C(=C\C(=O)c2ccccc2)c2ccccc2)ccc1Br	none (no result: GRIN3A LBD mod, FAS TE block)
O=C(N[C@H](C(=O)N1CCC[C@H]1C(=O)NCc1ccccc1)C1CCCCC1)c1ccc(Cl)cc1Cl	none (no result: GRIN3A LBD mod, FAS TE block)
O=c1c2ccc(F)cc2nc2sc(Nc3ccc4c(c3)CCC4)nn12	none (no result: GRIN3A LBD mod, FAS TE block)
CC(=O)N1CCN(S(=O)(=O)c2ccc3c(c2)oc(=O)n3C)CC1	none (no result: GRIN3A LBD mod, FAS TE block)
CN1CCN(c2ccc3c(c2)Oc2ccccc2CN(Cc2cn(Cc4ccc(F)cc4)nn2)S3(=O)=O)CC1	none (no result: GRIN3A LBD mod, FAS TE block)
Cc1ccccc1N=C1NC(=O)/C(=C/c2cccn2C)S1	ADAM10 inh 27, ADAM17 inh 9.9 | ADAM10 confirm inactive | ADAM17 ctr inactive | ADAM10 counter inactive | ADAM17 confirm 13
COc1ccc(Cn2nnnc2C(C(C)C)N(Cc2ccco2)Cc2cccs2)cc1 (configuration not stated)	ADAM10 inh 20, ADAM17 inh 13 | ADAM10 confirm inactive | ADAM17 ctr inactive | ADAM10 counter 20 | ADAM17 confirm 13
COC(=O)[C@]12C[C@H](CC(=O)NCCc3ccccc3OC)C(=O)N(CCc3ccc(OC)c(OC)c3)C1=C[C@H](C1CCCC1)O[C@@H]2C	none (no result: GRIN3A LBD mod, FAS TE block)
Cc1ccc(NC(=O)OCCN(C)C(=O)Nc2ccc(C)cc2C)c(C)c1	none (no result: GRIN3A LBD mod, FAS TE block)
N#CCCN(C(=O)COC(=O)c1ccc(CNS(=O)(=O)c2ccc(F)c(Cl)c2)cc1)c1ccc(F)cc1	ADAM10 inh 20.6, ADAM17 inh 11.6 | ADAM10 confirm inactive | ADAM17 ctr inactive | ADAM10 counter 34.5 | ADAM17 confirm 22.0
CC(=O)N/C(=C/c1ccc(OS(=O)(=O)c2ccc(C)cc2)cc1)C(=O)Nc1ccc(C(=O)O)cc1	none
O=C(c1cc(Cl)cc(Cl)c1)N1CC[C@H]2[C@H](CCCN2Cc2ccccc2)C1	none (no result: GRIN3A LBD mod, FAS TE block)
COc1ccc(CN([C@H](CO)CC(C)C)S(=O)(=O)N(Cc2ccccc2)[C@H](CO)CC(C)C)cc1	ADAM10 inh 43, ADAM17 inh 23 | ADAM10 confirm inactive | ADAM17 ctr inactive | ADAM10 counter 63 | ADAM17 confirm 35
CC(C)(C)c1ccc(OCCC(=O)Nc2cccc(S(=O)(=O)N3CCCC3)c2)cc1	ADAM10 inh 22, ADAM17 inh 8.9 | ADAM10 confirm inactive | ADAM17 ctr inactive | ADAM10 counter 37 | ADAM17 confirm 23
COc1ccc(NC(=O)CN(C)C(=O)c2ccc(COc3ccccc3)cc2)cc1	none
Cc1ccc(NS(=O)(=O)c2cc(C(=O)NCCSc3ccc(C)cc3)ccc2C)cc1	ADAM10 inh 23.2, ADAM17 inh 11.6, GRIN3A LBD mod 12.5 | ADAM10 confirm inactive | ADAM17 ctr inactive | ADAM10 counter 37.7 | ADAM17 confirm 20.3
CC(C)(C)C(=O)OC12CCCN(C1)/C(=C/c1ccncc1)C2 (configuration not stated)	none (no result: GRIN3A LBD mod, FAS TE block)
